LmPK inh: blocks Leishmania mexicana pyruvate kinase activity | AID 1721 | purified LmPK, Kinase-Glo ATP luminescence, 1 h | Potency, µM (highest dose often 57.5 µM), usual class: inhibitors | 0.37% of 290,000 active | Q27686
Target sequence (Q27686 whole entry, looked up): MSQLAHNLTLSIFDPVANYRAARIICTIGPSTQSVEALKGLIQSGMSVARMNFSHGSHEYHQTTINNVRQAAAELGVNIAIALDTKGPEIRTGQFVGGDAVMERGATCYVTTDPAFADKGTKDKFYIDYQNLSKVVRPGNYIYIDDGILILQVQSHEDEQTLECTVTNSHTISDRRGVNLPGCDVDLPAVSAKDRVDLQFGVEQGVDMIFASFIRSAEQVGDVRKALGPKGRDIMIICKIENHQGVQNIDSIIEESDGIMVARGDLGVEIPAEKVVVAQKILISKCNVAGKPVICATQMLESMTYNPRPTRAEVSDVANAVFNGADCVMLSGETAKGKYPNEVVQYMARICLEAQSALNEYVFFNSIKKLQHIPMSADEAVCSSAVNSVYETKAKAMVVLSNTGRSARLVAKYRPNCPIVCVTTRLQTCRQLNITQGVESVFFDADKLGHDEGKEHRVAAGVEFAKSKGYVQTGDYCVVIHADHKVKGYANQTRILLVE
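Purified LmPK (0.1 nM) with 0.5 mM PEP and 0.1 mM ADP in imidazole buffer pH 7.2 with MgCl2/KCl, 1 h at room temperature. ATP formed was read by luciferase luminescence and normalized to no-enzyme and uninhibited controls.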
Shiga toxin inh: inhibitors of Shiga toxin in Vero cells; Vero cells, Shiga toxin protein synthesis inhibition reporter; 9.2% of 290,000 active; inhibition, % at 38.7 µM; in the data active = inhibition mostly above about 28%, no sharp cut-off; inactive = mostly below about 43%
Pf growth 48h: P. falciparum growth inhibition at 48 hours (one generation) | Potency, µM (doses to about 28.7 µM), hits mostly inhibitors | 5.9% of 310,000 active | P. falciparum luciferase growth in erythrocytes, 48 h | AID 504832
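Erythrocytes infected with P. falciparum carrying an integrated firefly luciferase reporter (2% hematocrit, 0.1% parasitemia final) were exposed to compounds in RPMI 1640 with 0.5% Albumax at 37 C, 5% CO2. Growth inhibition was scored as reduced luminescence.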
Cycloheximide cs: affects cycloheximide protein synthesis inhibition readout, counter-screen; 12% of 300,000 active; cell reporter, cycloheximide protein synthesis inhibition counterscreen; max response, %; AID 2314; in the data active = max response mostly above about 13%, no sharp cut-off; inactive = mostly below about 14%; note: read at 38.3 µM for the half of the compounds with a filed dose
Pf growth 96h: inhibits malaria parasite growth, 96 h; 6.9% of 320,000 active; Potency, µM (highest dose often 28.7 µM), most hits filed as inhibitors; P. falciparum luciferase reporter growth, 96 h
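Delayed-death screen, second-generation endpoint: infected erythrocytes, 2% hematocrit, 0.05% parasitemia final; 96 hours at 37 C, 5% CO2; luciferase detection reagent; luminescence decrease equals reduced growth.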
Each line names hits and unclear results; the compound was inactive in the other large screens; ! = not active in a repeat. Sampled rows, rich in hits. Any-hit rate of the full collection: about 22%. Unless noted, calls come from the whole dose curve; as a rule, active = well fitted inhibition curve with a large enough effect; inconclusive = small, poorly fitted or top-dose-only effect, or another doubt; inactive = no such curve, though single readings can be large or run the other way.

COC(=O)c1ccc(S(=O)(=O)N2CCc3ccccc32)cc1	Pf growth 96h 9.3µM
Cc1ccc(CNc2cccnc2)cc1	Shiga toxin inh 38, Cycloheximide cs 43
COC(=O)COc1cccc(NC(=O)c2cccc(C)c2)c1	Cycloheximide cs 17, Pf growth 96h 10µM
CCc1cccc(C)c1NC(=S)N(CCCN1CCOCC1)Cc1cccnc1	Pf growth 48h inconclusive, Pf growth 96h inconclusive
O=C(COC(=O)COc1ccc(Cl)cc1Cl)NC1CCCC1	none (no result: LmPK inh, Shiga toxin inh, Cycloheximide cs)
Cc1cccc(C)c1OCc1cc(C(=O)NC2CCC(O)CC2)no1 (configuration not stated)	Pf growth 96h inconclusive
CCOc1ccccc1N1CCN(CC(O)COC2CCCc3ccccc32)CC1 (configuration not stated)	Pf growth 48h inconclusive, Pf growth 96h inconclusive
CN1c2c(nc(N)[nH]c2=O)NCC1CNc1ccc(C(=O)NC(CCC(=O)O)C(=O)O)cc1 (configuration not stated)	none (no result: LmPK inh, Shiga toxin inh, Cycloheximide cs)
COc1ccc(CN2CCC(n3nccc3NC(=O)CCOc3ccccc3)CC2)cc1C	Pf growth 96h inconclusive
CC(C)CC(O)(c1ccccc1)C(CN1CCOCC1)c1ccccc1 (configuration not stated)	Cycloheximide cs 20
O=C(N/N=C\c1ccc([N+](=O)[O-])s1)c1cncc(Br)c1	Pf growth 48h 8.28µM, Pf growth 96h 3.29µM
CCCCc1cc(=O)oc2c(CN3CCN(C)CC3)c(O)ccc12	Pf growth 48h 12µM, Pf growth 96h inconclusive
Cc1cc(C)c(OCC(O)CN2CCN(C(=O)c3ccccc3)CC2)c(C)c1 (configuration not stated)	Pf growth 48h inconclusive, Pf growth 96h 6.6µM
O=C(/C=C/c1cccc(Cl)c1)Nn1c(-c2cccs2)nc2ccccc2c1=O	Pf growth 96h 2.1µM
Cc1nn(CCOc2ccccc2)c(=O)n1-c1ccc(Cl)cc1	Shiga toxin inh 76, Cycloheximide cs 30
COc1ccccc1-n1cnc2c(c1=O)c1nc3ccccc3nc1n2-c1ccc(C)c(C)c1	Pf growth 48h inconclusive, Pf growth 96h 10µM
COc1ccc(C(=O)C2CCCN(Cc3ccc(C#CCCO)cc3)C2)cc1F (configuration not stated)	Pf growth 48h inconclusive
CC(C)NC(=O)c1ccc2c(=O)n(C3CCCC3)c(=S)[nH]c2c1	none
CCOc1c2ccoc2nc2c(OC)c(OC)ccc12	Cycloheximide cs 18
O=C(O)c1ccc2c(=O)n3c(nc2c1)/C(=C/c1ccc(F)cc1)CC3	none
CCOC(=O)/C(C#N)=C/c1c(N2CCN(CC)CC2)nc2c(C)cccn2c1=O	none
CN(C(=O)c1cc(-n2cnnc2)ccc1Cl)c1ccccc1	Shiga toxin inh 42.6, Cycloheximide cs 16.7
CC(=O)c1ccc(N2CCN(C(=O)c3cn(Cc4ccccc4)nc3-c3cccnc3)CC2)c(F)c1	Pf growth 48h 13.1µM, Pf growth 96h 9.28µM (no result: LmPK inh, Shiga toxin inh, Cycloheximide cs)
Cc1ccccc1NC(=O)CSc1nc2c(c(-c3ccco3)c1C#N)CCCC2	Pf growth 96h inconclusive
Cc1ccc(SCC(=O)Nc2ccc(N3CCOCC3)cc2)c(C)c1	Pf growth 96h inconclusive
Clc1cccc(-c2nnc(-c3ccccc3)o2)c1	LmPK inh 25µM, Shiga toxin inh 59, Cycloheximide cs 36
c1nc(N2CCNCC2)c2sc3nc(N4CCOCC4)c4c(c3c2n1)CCC4	none
CCOC(=O)c1ccc(S(=O)(=O)NNC(=O)c2ccc3c(c2)nc(C)n3CC)cc1	none
COc1cc2nc(N3CCN(C(=O)OCc4ccccc4)[C@H](C(=O)NC(C)(C)C)C3)nc(N)c2cc1OC	Pf growth 48h 2.9µM, Pf growth 96h 5.2µM (no result: LmPK inh)
COc1ccc(-c2nnc(SCC(=O)N3CCCc4ccccc43)o2)cc1OC	Pf growth 96h 12µM
Cc1cccc(C2Nc3cccc4cccc(c34)N2)c1	Pf growth 48h 4.65µM
O=C(CC1CCCCC1)NCc1ccccc1Cl	Cycloheximide cs 38, Pf growth 96h inconclusive
Cc1cccc(COc2ccc(/C=N/NC(=O)c3nnn(-c4nonc4N)c3COc3ccc(F)cc3)cc2)c1	Cycloheximide cs 16.5
CN1/C(=C/c2cccc[n+]2CCO)Sc2ccccc21	Pf growth 48h inconclusive, Pf growth 96h inconclusive
Nc1ccccc1Sc1c[nH]c2ccccc12	Pf growth 96h inconclusive
CCCN(CCC)CCCNC(=O)c1cn(CC)c2ccc(S(=O)(=O)N(C)C3CCCCC3)cc2c1=O	Pf growth 48h 9.3µM, Pf growth 96h 10µM
COC(=O)Nc1ccc(S(=O)(=O)N2c3ccccc3CCC2C)cc1 (configuration not stated)	Pf growth 48h 15µM
O=C(COC(=O)c1ccc(S(=O)(=O)N2CCCCC2)cc1)Nc1ccccc1Cl	none (no result: LmPK inh, Shiga toxin inh, Cycloheximide cs)
Cc1ccc(/C=N/N=C2/NC(=O)C(CC(=O)Nc3ccccc3)S2)o1 (configuration not stated)	none
Cc1nn(-c2ccccc2)nc1C(=O)Nc1nnc(C(F)(F)F)s1	none
CNc1c([N+](=O)[O-])cnn1-c1ccccn1	none
CN(C)CCCN=Cc1c(O)n(Cc2ccc3c(c2)OCO3)c(=O)c2ccccc12	Pf growth 96h inconclusive
c1ccc(CN(CC2=NCCN2)c2ccccc2)cc1	Pf growth 96h 12µM!
CC(CCc1ccc(O)cc1)NCCc1ccc(O)c(O)c1 (configuration not stated)	Pf growth 48h inconclusive, Pf growth 96h 1.51µM (no result: LmPK inh)
NC(=O)COC(=O)C1c2ccccc2Oc2ccccc21	none
O=S(=O)(NCCC1CC1(Cl)Cl)c1ccccc1 (configuration not stated)	none
Cn1cc(SCC(=O)NCc2ccc(F)cc2)c2ccccc21	none
COC(=O)C(NC(=O)CSc1nc(N)cc(=O)[nH]1)c1ccccc1 (configuration not stated)	none
Cc1ccc(C(=O)NCCN2CCOCC2)cc1	Cycloheximide cs 13.1
O=C(CCN1C(=O)c2ccccc2C1=O)NCc1ccc(Cl)cc1	none
COc1ccc(/C=C/C(=O)c2sc(-c3ccccc3)nc2C)cc1	none
CC(NC(=O)COC(=O)CCN1C(=O)C2CC=CCC2C1=O)c1ccc(Br)cc1 (configuration not stated)	none (no result: LmPK inh, Shiga toxin inh, Cycloheximide cs)
CCOc1ccc(-c2nc(C#N)c(NCc3ccco3)o2)cc1	Shiga toxin inh 46.2, Pf growth 48h inconclusive, Cycloheximide cs 23.4
O=S(=O)(Nc1cc(S(=O)(=O)N2CCOCC2)ccc1NCC1CCCO1)c1ccc(F)cc1 (configuration not stated)	Pf growth 96h inconclusive (no result: LmPK inh, Shiga toxin inh, Cycloheximide cs)
Cc1cc(NC(=O)Cc2ccccc2)no1	Pf growth 96h inconclusive
CN1CCN(CCOc2ccc(Cc3ccccc3)cc2)CC1	none
COC(=O)c1sc(NC(=S)NNC(=O)c2c(Br)c(C)nn2C)c(C(=O)OC)c1C	Pf growth 96h inconclusive
